# Laboratory results published in PubChem BioAssay (NCATS).
# “And” between values parts separate entries of the source, which are not always exact repeats. Equal values may be shown once. Records with an inconclusive call do not appear. A call without a number means that no potency is given here. Values without a mark were called inactive. The source made the active and inactive calls. Calls follow the shape of the dose curve; as a rule, active = well fitted inhibition curve with a large enough effect; inconclusive = small, poorly fitted or top-dose-only effect; inactive = flat fitted curve, though single readings scatter.
# Legend:
# [1] = tested on: CRL-7250; experiment: Cytotoxic Profiling of Annotated Libraries Using Quantitative High-Throughput Screening (AID 1296008); conditions: Five cell lines viability, CellTiter-Glo ATP luminescence, 48-72 h; max response: active compounds read low
# Summary of the method: (§1)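 Compounds were pin-transferred onto cells and incubated 48 or 72 hr at 37 degree Celsius, 95% humidity. CellTiter-Glo was added, plates sat 10 min at room temperature, then ATP-coupled luminescence was imaged as the viability read-out.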
# [2] = tested on: HEK293; experiment: as above; conditions: Five cell lines viability, CellTiter-Glo ATP luminescence, 48-72 h; max response: active compounds read low
# Summary of the method: as §1
# [3] = tested on: PC15; experiment: qHTS profiling for inhibitors of Plasmodium falciparum proliferation (AID 504749); conditions: P. falciparum in erythrocytes, SYBR Green DNA, 72 h; series mostly up to 28.7 µM
# Summary of the method: (§2)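 Fluorescence of SYBR Green-bound parasite DNA, read at 485/535 nm, served as the growth measure. Infected erythrocytes were cultured with compound 72 h; artemisinin (0.29 uM) and DMSO wells defined the normalization range.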
# [4] = tested on: PC26; experiment: as above; conditions: P. falciparum in erythrocytes, SYBR Green DNA, 72 h; series mostly up to 28.7 µM
# Summary of the method: as §2
# [5] = tested on: PC49; experiment: as above; conditions: P. falciparum in erythrocytes, SYBR Green DNA, 72 h; series mostly up to 28.7 µM
# Summary of the method: as §2
# [6] = tested on: SC27B; experiment: as above; conditions: P. falciparum in erythrocytes, SYBR Green DNA, 72 h; series mostly up to 28.7 µM
# Summary of the method: as §2
# [7] = tested on: TAB109; experiment: as above; conditions: P. falciparum in erythrocytes, SYBR Green DNA, 72 h; series mostly up to 28.7 µM
# Summary of the method: as §2
# [8] = tested on: TAB113; experiment: as above; conditions: P. falciparum in erythrocytes, SYBR Green DNA, 72 h; series mostly up to 28.7 µM
# Summary of the method: as §2
# [9] = tested on: TAB165; experiment: as above; conditions: P. falciparum in erythrocytes, SYBR Green DNA, 72 h; series mostly up to 28.7 µM
# Summary of the method: as §2
# [10] = tested on: W2; experiment: as above; conditions: P. falciparum in erythrocytes, SYBR Green DNA, 72 h; series mostly up to 28.7 µM
# Summary of the method: as §2
# Also: nearly all actives have a fitted effect of over 60% in size.
# Potency is read from the fitted curve at half-maximal effect.
compound,measurement,setting,value
Oc1ccc2c3c1O[C@H]1c4[nH]c5c(c4C[C@@]4(O)[C@@H](C2)N(CC2CC2)CC[C@]314)C[C@@]1(O)[C@H]2Cc3ccc(O)c4c3[C@@]1(CCN2CC1CC1)[C@H]5O4,outcome,[1],inactive
same,outcome,[2],inactive
S=C(SSC(=S)N1CCCCC1)N1CCCCC1,max response,[1],-1.9%
same,Potency,[2],944 nM (active)
CO[C@H]1CCC(O[C@H]2C[C@H]([C@]3(C)CC[C@]4(C[C@H](O)[C@@H](C)[C@@H]([C@@H](C)C=C(C)C(=O)[C@H](C)C[C@H](C)C(=O)O)O4)O3)O[C@]3(O[C@@H]([C@H]4O[C@@](O)(CO)[C@H](C)C[C@H]4C)C[C@H]3C)[C@H]2C)O[C@H]1C (some centres not stated),Potency,[1],1050 nM (active)
same,Potency,[2],590 nM (active)
O=C(Nc1ccncc1)C(=O)c1cn(Cc2ccc(Cl)cc2)c2ccccc12,Potency,[1],296 nM (active)
same,Potency,[2],37.2 nM (active)
C1=C2CCCN[C@H]2[C@@H]2C[C@H]1[C@@H]1CCCCN1C2,max response,[1],-2.39%
same,max response,[2],0.094%
C/C=C(/C)C(=O)O[C@H]1C(C)=C2[C@H]([C@@H]1OC(=O)CCCCCCC)[C@@](C)(OC(C)=O)C[C@H](OC(=O)CCC)[C@@]1(O)[C@H]2OC(=O)[C@@]1(C)O,Potency,[1],41.1 nM (active)
same,Potency,[2],29.1 nM (active)
C=C[C@@H]1CN2CCC1C[C@@H]2[C@@H](O)c1ccnc2ccccc12 (some centres not stated),max response,[1],-5.2%
same,Potency,[2],18700 nM (active)
O=C1CCC[C@@H]2[C@H]3CCCN4CCC[C@@H](CN12)[C@@H]34,max response,[1],0.603%
same,max response,[2],-4.12%
CCC(=O)O[C@@H]1C=C2CCC3C(CCC4(C)C3CC[C@@H]4OC(=O)CC)C2CC1 (some centres not stated),max response,[1],-3.72%
same,max response,[2],2.37%
Cc1c(C(=O)c2cccc3ccccc23)c2cccc3c2n1[C@H](CN1CCOCC1)CO3,Potency,[1],20900 nM (active)
same,Potency,[2],18700 nM (active)
COc1ccc(N(C(=O)Oc2c(C)cccc2C)c2ccnc(Nc3ccc(N4CCN(C)CC4)cc3)n2)c(OC)c1,max response,[1],-8.13% and -61.8%
same,max response,[2],1.61% and -25.7%
CCO/N=C(\CC)C1=C(O)CC(c2c(C)cc(C)cc2C)CC1=O (configuration not stated),Potency,[2],24300 nM (active)
CN1C2CCC1CC(OC(=O)c1cc(Cl)cc(Cl)c1)C2 (configuration not stated),Potency,[3],inactive
same,Potency,[4],inactive
same,Potency,[5],inactive
same,Potency,[6],inactive
same,Potency,[7],inactive
same,Potency,[8],inactive
same,Potency,[9],inactive
same,Potency,[10],10700 nM (active)
CCCN1CCC[C@H](c2cccc(O)c2)C1,Potency,[3],inactive
same,Potency,[4],inactive
same,Potency,[5],inactive
same,Potency,[6],inactive
same,Potency,[7],inactive
same,Potency,[8],inactive
same,Potency,[9],inactive
same,Potency,[10],15100 nM (active)
CC(=O)OCC1=C(C(=O)O)N2C(=O)[C@@H](N)[C@@H]2SC1,Potency,[3],inactive
same,Potency,[4],inactive
same,Potency,[5],inactive
same,Potency,[10],inactive
same,outcome,[1],inactive
COC1=CC(C)=C[C@@H](C)[C@@H](O)[C@@H](C)CC(C)=CC=C[C@H](OC)[C@H]([C@@H](C)[C@@H](O)[C@H](C)[C@@]2(O)C[C@@H](O)[C@H](C)[C@@H](C(C)C)O2)OC1=O,Potency,[2],11.8 nM (active)
CC[C@@H]1[C@@H](C)O[C@@](O)([C@@H](C)[C@H](O)[C@H](C)[C@H]2OC(=O)C=CC=C[C@@H](C)[C@@H]([C@@H](C)[C@@H](O)[C@H](C)[C@@]3(O)C[C@H](O[C@H]4C[C@H](O)[C@H](O)[C@H](C)O4)[C@H](CC)[C@@H](C)O3)OC(=O)C=CC=C[C@@H]2C)C[C@H]1O[C@H]1C[C@H](O)[C@H](O)[C@H](C)O1,Potency,[2],1180 nM (active)
COC(=O)[C@@H](N)CCCN=C(N)N[N+](=O)[O-],Potency,[3],inactive
same,Potency,[4],inactive
same,Potency,[5],inactive
same,Potency,[6],inactive
same,Potency,[7],inactive
same,Potency,[8],inactive
same,Potency,[9],inactive
same,Potency,[10],inactive
same,outcome,[1],inactive
same,max response,[2],0.845%
C=CCN1CC[C@]23CCCCC2[C@H]1Cc1ccc(O)cc13 (some centres not stated),Potency,[4],inactive
same,Potency,[5],inactive
same,Potency,[6],inactive
same,Potency,[7],inactive
same,Potency,[8],inactive
same,Potency,[9],inactive
CC(=O)O[C@@]12CO[C@H]1C[C@H](O)[C@@]1(C)C(=O)[C@H](O)C3=C(C)[C@@H](O)C[C@@](O)([C@@H](OC(=O)c4ccccc4)[C@@H]21)C3(C)C,Potency,[2],2960 nM (active)
CC(=Cc1csc(C)n1)[C@@H]1C[C@H]2O[C@@H]2CCC[C@H](C)[C@@H](O)[C@@H](C)C(=O)C(C)(C)[C@@H](O)CC(=O)O1,max response,[2],-79%
CCCCc1ccc(C(=O)O)nc1,Potency,[3],inactive
same,Potency,[4],inactive
same,Potency,[5],inactive
same,Potency,[6],inactive
same,Potency,[7],inactive
same,Potency,[8],inactive
same,Potency,[9],inactive
same,Potency,[10],inactive
